# Results published in PubChem BioAssay (NCATS).
# A number with no mark means an inactive call. Records with an inconclusive call do not appear. Entries that show only a call come without a potency. Active and inactive are the calls of the source. Unless noted, calls come from the whole dose curve; as a rule, active = well fitted curve in either direction with a large enough effect (not every such curve was filed as active); inconclusive = small, poorly fitted or top-dose-only effect, or another doubt; inactive = flat fitted curve, though single readings scatter.
# Tests used:
# [1] = target: Cytochrome P450 1A2 (Homo sapiens) (UniProt P05177); assay: p450-cyp1a2 (AID 410; calls by dose curve; note: potency is the fitted concentration of half-maximal effect)
# Procedure, shortened: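 Human CYP1A2 (20nM) demethylated Luciferin-ME at its Km (100uM) in 100mM KPO4. After 10 min compound preincubation, NADPH regeneration ran the reaction 60 min at room temperature. Luciferin was read by luminescence, normalized to 57 uM furafylline.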
# [2] = NFAT Signaling Pathway (AID 444); settings: Jurkat NFAT-bla M1, carbachol, beta-lactamase ratio, 5 h; at 17.2 µM (top of the series);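 note: carbachol stimulus at about its EC50 of 1 µM final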
# Procedure, shortened: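 Jurkat cells with NFAT-driven β-lactamase reporter and co-expressed M1 receptor, stimulated with carbachol (final 1 uM, ~EC50), compound titration, 5 h at 37 °C. CCF4 loaded 1 h at RT; 460/530 nm ratio gave %activity and AC50.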
# [3] = Stat Signaling Pathway (AID 446);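 note: ME-180 cervical cancer cells given 40 pM IL-6 alongside compound; SIE-controlled beta-lactamase reporter measured as 460/530 nm FRET emission ratio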
# Procedure, shortened: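 ME-180 SIE-bla cells; overnight plating; cpd + IL-6 40 pM, 5 h, 37 C; LiveBLAzer 2.5 h RT; 460/530 nm emission ratio. Normalized to 300 pM IL-6 and 125 nM JAK inhibitor controls.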
# [4] = target: Ubiquitin carboxyl-terminal hydrolase 1 (Homo sapiens) (UniProt O94782); assay: Inhibitors of USP1/UAF1: Pilot qHTS (AID 504865; active = well fitted curve in the direction sought with a large enough effect; an effect the other way counts as inactive or inconclusive;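 note: rhodamine fluorescence freed from ubiquitin-rhodamine substrate followed over time; top concentration of the series differs between compounds; nearly all actives have a fitted effect of over 35% in size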)
# Procedure, shortened: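 In 50mM HEPES pH 7.8 containing 0.5mM EDTA, 1mM TCEP, 0.1 mg/ml BSA and 0.01% Tween-20, 1nM USP1/UAF1 is exposed to compound for 15 min, then Ub-Rho (150nM final) is added and fluorescence is read over time.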
# [5] = test system: HIV-1 nucleocapsid protein NCp7 (binding to TG oligonucleotide); assay: HIV Nucleocapsid (AID 346; call rule not given here;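 note: potency is the fitted concentration of half-maximal effect; potency is for inhibitors that block NC binding and lower polarization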); settings: HIV-1 NC / fluorescein-TGTGTGTG probe, fluorescence polarization
# Procedure, shortened: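 Reagents dispensed (10 nM TG4xF, 100 nM HIV-1 NC), plates spun, compounds pin-transferred, then incubated 1 hr at room temperature before FP imaging. Buffer: Hepes pH 7.5, 250mM NaCl, 1uM ZnCl2, 100 uM TCEP, 5 mM 2-mercaptoethanol.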
# [6] = target: Lysosomal acid glucosylceramidase (Homo sapiens) (UniProt P04062); assay: Glucocerebrosidase-p2 (AID 348; in the data active = potency below about 10 µM; note: potency is the fitted concentration of half-maximal effect); settings: purified GBA, blue fluorogenic substrate, 40 min
# Procedure, shortened: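 Compounds titrated from 0.6 nM upwards against 0.2 nM enzyme in pH 5.9 citric acid/KH2PO4, taurocholate, tween-20; blue fluorogenic substrate 80 uM, 40 min room temperature, stopped and read Ex 365/Em 440 for AC50.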
# [7] = AP1 Signaling Pathway (AID 357);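 note: ME-180 reporter cells stimulated with EGF at its EC50 level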
# Procedure, shortened: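 Read-out was the 460nm/530nm emission ratio (excitation 405nm) after CCF4 loading for 2.5 hours at room temperature. Cells carried an AP-1-driven beta-lactamase reporter, were stimulated with EC50 EGF plus compound for 5 hours, and AC50 values came from titrations.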
# [8] = target: Glucocorticoid receptor (Homo sapiens) (UniProt P04150); assay: GR-EFC Redistribution (AID 451; calls by dose curve; note: potency is the fitted concentration of half-maximal effect); settings: CHO-K1 GR-EFC translocation, beta-gal luminescence, 2 h
# Procedure, shortened: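 CHO-K1 cells expressing nuclear EA and GR-ED fragments of b-gal; compounds titrated up to 46 uM final, 2 h at 37 C. GR nuclear translocation read as complemented b-gal luminescence after 1 h RT detection.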
# [9] = target: Mitogen-activated protein kinase 10 (Mus musculus) (UniProt Q61831); assay: JNK3 AlphaScreen Assay (AID 530);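 note: kinase came from lysate of stimulated human HepG2 cells; signal reports phosphorylation of biotinylated GST-cJun 1-79 at Ser73 with 10 µM ATP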
# Procedure, shortened: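 qHTS format: compounds tested as titrations against IL-1beta/TNF-alpha-activated HepG2 lysate JNK3 with biotin-GST-cJun substrate and 10 uM ATP at room temperature. Loss of anti-phospho-cJun AlphaScreen signal indicates inhibition.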
# [10] = target: 3',5'-cyclic-AMP phosphodiesterase 4B (Homo sapiens) (UniProt Q07343); assay: qHTS Assay for Inhibitors of PDE-IV (AID 607; active = well fitted activation curve with a large enough effect in the main read-out, with a control signal flat, not every such curve was filed as active)
# Procedure, shortened: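 ACTOne HEK293 cells carry a modified cAMP-gated CNG channel and express endogenous PDE4; plated 1000 cells/well, compounds up to 22.9 uM final. Membrane-potential dye fluorescence (ex 535/em 590) was read; parental cells received 10 uM forskolin + 100 uM RO 20-1724.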
# [11] = target: Cytochrome P450 3A4 (Homo sapiens) (UniProt P08684); assay: qHTS Assay for Activators of Cytochrome P450 3A4 (AID 885; active = well fitted curve in the direction sought with a large enough effect; an effect the other way counts as inactive or inconclusive; note: nearly all actives have a fitted effect of over 65% in size)
# Procedure, shortened: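 20nM CYP3A4 + 25uM Luciferin-PPXE (=KM), 200mM KPO4; cpd 10 min RT; NADPH regen, 60 min RT; stop w/ detection buffer, 20 min; luminescence. Normalized to 57 uM ketoconazole.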
# Sequence of Cytochrome P450 1A2 (Homo sapiens) (P05177 whole entry, looked up): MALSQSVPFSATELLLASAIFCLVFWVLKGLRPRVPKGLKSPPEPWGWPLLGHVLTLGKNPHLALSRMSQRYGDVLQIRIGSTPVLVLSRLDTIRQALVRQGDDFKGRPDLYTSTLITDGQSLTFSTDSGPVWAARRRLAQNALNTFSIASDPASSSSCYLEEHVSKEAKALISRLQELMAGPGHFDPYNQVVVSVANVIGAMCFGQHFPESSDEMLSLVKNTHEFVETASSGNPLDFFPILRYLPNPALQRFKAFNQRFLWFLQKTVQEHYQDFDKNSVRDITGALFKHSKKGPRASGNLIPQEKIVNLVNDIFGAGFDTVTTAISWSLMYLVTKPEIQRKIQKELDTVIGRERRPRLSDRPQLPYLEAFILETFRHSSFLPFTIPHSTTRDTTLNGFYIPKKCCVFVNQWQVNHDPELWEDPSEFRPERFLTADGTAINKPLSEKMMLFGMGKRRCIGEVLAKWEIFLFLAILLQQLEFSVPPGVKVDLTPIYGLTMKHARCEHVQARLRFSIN
# Sequence of Lysosomal acid glucosylceramidase (Homo sapiens) (P04062 whole entry, looked up): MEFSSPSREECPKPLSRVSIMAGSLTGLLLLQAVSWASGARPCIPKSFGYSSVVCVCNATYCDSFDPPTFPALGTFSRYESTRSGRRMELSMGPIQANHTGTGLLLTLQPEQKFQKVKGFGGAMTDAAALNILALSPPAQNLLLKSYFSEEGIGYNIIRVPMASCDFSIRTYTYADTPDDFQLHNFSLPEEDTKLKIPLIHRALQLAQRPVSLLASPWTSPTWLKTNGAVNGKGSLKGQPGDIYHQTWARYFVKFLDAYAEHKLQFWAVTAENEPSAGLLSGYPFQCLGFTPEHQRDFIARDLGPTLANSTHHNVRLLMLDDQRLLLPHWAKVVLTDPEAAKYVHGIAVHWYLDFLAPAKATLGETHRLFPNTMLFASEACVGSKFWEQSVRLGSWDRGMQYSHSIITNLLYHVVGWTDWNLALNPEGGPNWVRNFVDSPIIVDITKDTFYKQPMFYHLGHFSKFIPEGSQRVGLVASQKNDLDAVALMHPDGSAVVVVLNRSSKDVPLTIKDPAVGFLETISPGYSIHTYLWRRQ
# Sequence of Glucocorticoid receptor (Homo sapiens) (P04150 whole entry, looked up, the tested form may be a part): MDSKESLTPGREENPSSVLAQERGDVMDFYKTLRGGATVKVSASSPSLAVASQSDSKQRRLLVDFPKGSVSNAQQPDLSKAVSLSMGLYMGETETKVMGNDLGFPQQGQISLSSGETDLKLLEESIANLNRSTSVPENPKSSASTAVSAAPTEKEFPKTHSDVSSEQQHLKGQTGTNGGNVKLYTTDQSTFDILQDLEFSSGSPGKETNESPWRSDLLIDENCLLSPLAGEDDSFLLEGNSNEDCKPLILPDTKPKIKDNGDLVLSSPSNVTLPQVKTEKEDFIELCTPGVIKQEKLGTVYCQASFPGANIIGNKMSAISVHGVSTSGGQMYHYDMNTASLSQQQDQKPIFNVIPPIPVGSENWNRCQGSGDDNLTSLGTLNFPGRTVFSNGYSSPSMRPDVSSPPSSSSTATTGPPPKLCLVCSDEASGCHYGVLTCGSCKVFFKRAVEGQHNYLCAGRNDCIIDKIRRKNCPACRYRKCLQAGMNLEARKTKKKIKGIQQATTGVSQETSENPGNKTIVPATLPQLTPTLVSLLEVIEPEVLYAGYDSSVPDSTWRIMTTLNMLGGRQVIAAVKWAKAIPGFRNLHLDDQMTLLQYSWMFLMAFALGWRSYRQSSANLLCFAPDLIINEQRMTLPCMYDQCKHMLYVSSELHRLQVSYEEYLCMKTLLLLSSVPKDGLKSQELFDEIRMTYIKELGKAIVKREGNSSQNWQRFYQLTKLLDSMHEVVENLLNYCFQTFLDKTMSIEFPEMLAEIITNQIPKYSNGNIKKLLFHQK
# Sequence of Cytochrome P450 3A4 (Homo sapiens) (P08684 whole entry, looked up): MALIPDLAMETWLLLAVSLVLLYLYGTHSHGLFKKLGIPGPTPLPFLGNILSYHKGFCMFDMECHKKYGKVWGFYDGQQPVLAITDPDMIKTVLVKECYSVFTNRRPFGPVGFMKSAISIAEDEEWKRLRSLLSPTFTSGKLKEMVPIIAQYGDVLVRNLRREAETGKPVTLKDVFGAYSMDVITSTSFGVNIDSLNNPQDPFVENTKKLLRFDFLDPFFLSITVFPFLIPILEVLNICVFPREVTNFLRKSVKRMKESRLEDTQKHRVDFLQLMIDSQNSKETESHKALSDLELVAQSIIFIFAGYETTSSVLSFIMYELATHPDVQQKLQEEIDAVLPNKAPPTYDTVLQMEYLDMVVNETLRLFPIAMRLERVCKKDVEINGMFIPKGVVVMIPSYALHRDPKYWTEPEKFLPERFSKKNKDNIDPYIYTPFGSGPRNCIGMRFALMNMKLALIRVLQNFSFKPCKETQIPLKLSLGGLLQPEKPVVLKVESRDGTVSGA
# Sequence of Ubiquitin carboxyl-terminal hydrolase 1 (Homo sapiens) (O94782 whole entry, looked up): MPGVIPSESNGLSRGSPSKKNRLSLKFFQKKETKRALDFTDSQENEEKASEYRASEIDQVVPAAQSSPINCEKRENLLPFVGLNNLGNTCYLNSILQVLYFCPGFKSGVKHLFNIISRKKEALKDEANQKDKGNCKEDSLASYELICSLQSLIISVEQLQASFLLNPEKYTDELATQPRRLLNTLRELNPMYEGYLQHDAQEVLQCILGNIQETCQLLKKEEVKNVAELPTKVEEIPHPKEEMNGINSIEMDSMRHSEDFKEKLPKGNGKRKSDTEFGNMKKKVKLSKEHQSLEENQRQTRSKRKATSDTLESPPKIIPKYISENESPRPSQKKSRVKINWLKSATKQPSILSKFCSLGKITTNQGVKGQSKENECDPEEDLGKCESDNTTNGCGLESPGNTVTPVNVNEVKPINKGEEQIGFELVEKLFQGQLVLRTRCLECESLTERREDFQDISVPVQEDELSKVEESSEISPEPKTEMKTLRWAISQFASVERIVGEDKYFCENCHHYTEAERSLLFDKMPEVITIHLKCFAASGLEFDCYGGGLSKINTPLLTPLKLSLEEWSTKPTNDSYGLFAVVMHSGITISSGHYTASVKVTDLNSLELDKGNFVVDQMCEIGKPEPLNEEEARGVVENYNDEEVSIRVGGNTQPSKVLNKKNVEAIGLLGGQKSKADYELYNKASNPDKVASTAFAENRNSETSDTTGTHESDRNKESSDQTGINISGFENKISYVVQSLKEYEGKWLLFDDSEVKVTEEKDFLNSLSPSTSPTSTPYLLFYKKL
# Sequence of 3',5'-cyclic-AMP phosphodiesterase 4B (Homo sapiens) (Q07343 whole entry, looked up): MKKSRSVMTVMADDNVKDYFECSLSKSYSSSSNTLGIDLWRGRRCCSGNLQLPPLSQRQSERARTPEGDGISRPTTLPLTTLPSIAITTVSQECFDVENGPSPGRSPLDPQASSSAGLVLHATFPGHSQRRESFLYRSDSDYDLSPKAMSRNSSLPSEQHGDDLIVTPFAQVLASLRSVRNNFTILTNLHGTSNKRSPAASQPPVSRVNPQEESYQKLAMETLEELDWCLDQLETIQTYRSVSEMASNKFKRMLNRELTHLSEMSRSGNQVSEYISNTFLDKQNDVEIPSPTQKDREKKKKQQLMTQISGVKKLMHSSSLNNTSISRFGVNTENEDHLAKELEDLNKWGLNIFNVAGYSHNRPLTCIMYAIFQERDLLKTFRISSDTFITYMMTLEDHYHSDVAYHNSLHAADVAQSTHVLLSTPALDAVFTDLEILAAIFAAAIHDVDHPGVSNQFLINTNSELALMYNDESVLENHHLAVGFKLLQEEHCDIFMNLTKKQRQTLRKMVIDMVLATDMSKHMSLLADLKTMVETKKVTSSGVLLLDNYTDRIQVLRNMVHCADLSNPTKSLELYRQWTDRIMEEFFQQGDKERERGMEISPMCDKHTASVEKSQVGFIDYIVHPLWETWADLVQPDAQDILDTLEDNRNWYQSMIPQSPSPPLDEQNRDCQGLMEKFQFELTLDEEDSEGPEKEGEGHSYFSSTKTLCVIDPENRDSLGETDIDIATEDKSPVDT
Compound,Potency [1],"activity change, negative = inhibition [2] [%]",outcome [3],Potency [4],Potency [5] [µM],Potency [6] [µM],outcome [7],Potency [8] [µM],outcome [9],Potency [10],Potency [11]
CN1[C@@H]2CC[C@H]1CC(O)C2 (stereo partly drawn),inactive,-15.4,inactive,inactive,–,–,–,–,–,–,–
O=C(Nc1cccc(F)c1)N1CCCC2(CCN(C(=O)Oc3ccccc3)CC2)C1,10 µM (active),–,inactive,–,> 20,> 11.4,inactive,> 46,inactive,–,–
O=C(Nc1ccccc1)N1CCCC2(CCN(C(=O)Oc3ccccc3)CC2)C1,25.1 µM (active),–,inactive,–,–,> 11.4,inactive,> 46,–,inactive,inactive
